This is a sample that favours compounds with a hit; in the whole collection about 7.9% have one here.
HT1080 IDH1KD tx: toxicity to HT-1080 IDH1 knockdown cells (counter line); Potency, µM (series often up to 46.1 µM), without a hit: at the highest dose activity, negative = toxicity, hits mostly cytotoxic; actives 2% (n = 360,000); HT-1080 IDH1 knockdown viability, ATP luminescence, 48 h;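 further: 0% = DMSO wells and -100% = cell-free medium wells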
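Knockdown cells (IDH1KD HT-1080) received compounds 2 h after plating at 750 cells/well and were kept 48 h at 37 °C in 5% FBS RPMI. A CellTiter-Glo luminescence read gave % activity for curve fitting.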
SW480 rereplic: induces DNA re-replication in SW480 colon adenocarcinoma cells | actives 1.8% (n = 340,000) | Potency, µM (doses to about 46.1 µM), for the others: top-dose re-replication activation, usual class: activators | SW480 DNA re-replication, Hoechst DNA content imaging, 48 h; further: % of control where 0% means no effect; nearly all actives have a fitted effect of over 55% in size
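Readout is total intensity of Hoechst-stained nuclei, excited at 405 nm and collected at 500-530 nm. Compound treatment lasted 48 hr at 37 C in 5% CO2 before staining.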
KB-V1 MDR tox: kills drug-selected multidrug resistant KB-V1 cells. KB-V1 MDR cells viability, CellTiter-Glo, 72 h. actives 3.4% (n = 400,000). Potency, µM (series often up to 46.1 µM), hits mostly cytotoxic; further: on the % scale 0 is the no-effect control and ±100 the full control effect; nearly all actives have a fitted effect of over 60% in size
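In this primary screen, KB-V1 cells overexpressing P-gp are incubated with library compounds (lowest to highest concentration) for 72 h at 37 degrees C before a luminescent ATP viability read.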
KB-3-1 cytotox: kills parental KB-3-1 adenocarcinoma cells; KB-3-1 viability, CellTiter-Glo ATP luminescence, 72 h; Potency, µM (doses to about 46.1 µM), hits mostly cytotoxic; AID 1347075; actives 1.4% (n = 400,000); further: on the % scale 0 is the no-effect control and ±100 the full control effect; nearly all actives have a fitted effect of over 60% in size
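Cytotoxicity in the drug-sensitive parental line KB-3-1 was scored as loss of CellTiter-Glo luminescence following 72 h incubation with compound. Values come from curve fitting of normalized concentration-response data.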
HT1080NT lethal: kills 2HG-producing HT-1080-NT fibrosarcoma cells; HT-1080-NT fibrosarcoma viability, CellTiter-Glo ATP luminescence, 48 h; Potency, µM (titrated, usually from 46.1 µM), inactives show at the top dose activity, negative = less viability, most hits filed as cytotoxic; actives 1.6% (n = 360,000);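 further: NT is the 2HG producing partner of a matched IDH1 knockdown line; 0% = DMSO-treated cells and -100% = media-only wells without cells; nearly all actives have a fitted effect of over 55% in size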
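Toxicity toward the 2HG-producing NT line was scored as %Activity, normalised to DMSO and no-cell wells, from CellTiter-Glo luminescence after 48 hours' treatment.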
MCF10A rereplic: DNA re-replication induction in MCF 10a cells | MCF 10A DNA re-replication, Hoechst nuclear intensity, 48 h | AID 624296 | actives 2.9% (n = 350,000) | Potency, µM (doses to about 46.1 µM), without a hit: top-dose activity, positive = re-replication, actives largely listed as activators; further: % of control where 0% means no effect; nearly all actives have a fitted effect of over 50% in size
Active calls of the source: *; i = inactive; ? = inconclusive; . = no result shown; [ ] = remark or other dose. The call rests on the fitted dose curve; in most records, active means well fitted curve in the direction sought with a large enough effect; inconclusive means small, poorly fitted or top-dose-only effect, or another doubt; inactive means no such curve, though single readings can be large; an effect the other way counts as inactive or inconclusive. Potency means the concentration at half of the fitted maximal effect.

SMILES	HT1080 IDH1KD tx	SW480 rereplic	KB-V1 MDR tox	KB-3-1 cytotox	HT1080NT lethal	MCF10A rereplic
N#CC1=C(N)Oc2cc(O)ccc2C1c1cccs1 (stereo not given)	-20%	-5%	i	i	-17%	0%
Cc1ccccc1NC(=O)CSc1nnc(-c2cccs2)o1	.	.	i	i	.	.
O=C(c1cccn2c(=O)c3cc(Cl)ccc3nc12)N1CCN(Cc2ccc3c(c2)OCO3)CC1	-27%	18µM*	i	?	5%[9.24 µM]	10µM*
COc1ccc(Cl)cc1Cn1c(C)c(C(=O)NCc2cccc(Cl)c2)sc1=O	-1%	.	15µM*	i	-3%	.
CC1(CCc2ccccc2)NC(=O)N(Cc2nnc(-c3ccccc3Br)o2)C1=O (stereo not given)	-4%[9.24 µM]	1%	?	i	-10%	5%
COc1ccc(NC(=O)C2CC(=O)OC2c2ccccc2)cc1 (stereo not given)	-2%	3%	i	i	-4%	4%
CC1=C(C(=O)N(C(C)C)C(C)C)CC(CC(=O)NCC2CCCCC2)C(=O)N1Cc1ccc(C(C)(C)C)cc1 (stereo not given)	23µM*	.	i	.	?	.
O=C(NCc1ccccn1)c1cc(S(=O)(=O)N2CCN(c3ccccc3)CC2)ccc1Cl	1%	3%	?	i	3%	2%
CCN1C/C(=C/c2ccc(N3CCOCC3)cc2)C(=O)/C(=C/c2ccc(N3CCOCC3)cc2)C1	21µM*	16µM*	18µM*	?	?	23µM*
O=C(Nn1c(C2CCCCC2)nc2ccccc2c1=O)c1ccc(Cl)c([N+](=O)[O-])c1	?	4%	i	i	?	7.3µM*
CCCCOC(=O)Nc1nc(C)c(C(=O)OCC)s1	7%	-7%	12µM*	i	4%	-8%
COc1ccc(NC(=O)CCC(=O)Nc2cc(OC)c(NC(=O)c3cccs3)cc2OC)cc1	23%	-3%	i	i	11%	-2%
Cc1c(C(=O)NCCSCc2c(F)cccc2Cl)cnn1-c1ccc(F)cc1	0%	0%	i	i	5%	?
O=C1C=C(O)CC(c2ccc(Cl)c(Cl)c2)C1 (stereo not given)	4%	-1%[9.22 µM]	i	i	-3%	5µM*
Cc1ccc(-c2nnc(N3CCN(C(=O)COc4cccc(C)c4)CC3)c3ccccc23)cc1	-20%	-14%	?	?	-1%	6%
O=Nc1c(-c2c(O)[nH]c3cc(Br)ccc23)[nH]c2ccccc12	8.2µM*	?	21µM*	?	5.2µM*	-8%
CCCCC(=O)NC(c1ccccc1)c1ccc2cccnc2c1O (stereo not given)	?	0.52µM*	13µM*	?	?	?
CCc1ccc(S(=O)(=O)Nc2c(C)nn(C)c2C)cc1	-13%	-1%	i	?	-6%	-24%
Cc1c(C(=O)NCc2cccc([N+](=O)[O-])c2)sc(=O)n1Cc1cccc(F)c1	-17%	.	?	i	-5%	.
O=Nc1ccc(NO)c2ccccc12	16µM*	.	?	?	?	.
Cc1c(CCO)c(=O)n2c([nH]c3ccccc32)c1C#N	-8%	-7%	i	i	-2%	-4%
Cc1c([N+](=O)[O-])c(C(=O)Sc2ccc(Br)cc2)nn1C	8%	-42%	i	i	9%	-14%
CCC(C)NCCOCCOc1cc(C)c(Cl)c(C)c1 (stereo not given)	21µM*	?	?	?	21µM*	?
COc1cc2c(-c3ccccc3C)nc3c(c(C)nn3-c3ccccc3)c2cc1OC	.	.	i	i	.	.
CC(C)(C)C(=O)Nc1ccccc1C(=O)Nc1cc(Cl)ccc1Cl	-1%	-2%	16µM*	i	4%	18%
SMILES	HT1080 IDH1KD tx	SW480 rereplic	KB-V1 MDR tox	KB-3-1 cytotox	HT1080NT lethal	MCF10A rereplic
COc1ccc(CC2(CO)CCN(CC3=Cc4cc(Cl)ccc4OC3)CC2)cc1	23µM*	?	i	?	15µM*	23µM*
N=c1n(Cc2ccccc2)c2ccccc2n1CC(O)COc1ccccc1 (stereo not given)	?	?	21µM*	21µM*	?	26µM*
COC(=O)Nc1ccc(S(=O)(=O)N2CCCc3ccccc32)cc1	1.4µM*	1.6µM*	1.2µM*	1.5µM*	8.9µM*	8.2µM*
CCn1c(-c2ccc(Cl)cc2)n[nH]c1=S	?	17%	10µM*	?	?	1%
Cc1nnsc1C(=O)NNc1c(Cl)cccc1Cl	-7%	-11%	i	i	?	8%
Cn1c(=O)c(NCCc2ccccc2)c2c3c(cccc31)C(=O)c1ccccc1-2	-29%	18µM*	i	i	-15%	5.8µM*
O=C(CCCCCN1C(=O)c2ccccc2C1=O)Nc1nccs1	-3%	-11%	i	?	8%	-1%
Cc1cccc(CCNS(=O)(=O)c2cnc[nH]2)c1	19%	2%	i	i	13%	4%
COc1ccc(N2CCN(CCCNC(=O)c3ccc4nc(N5CCCCC5)sc4c3)CC2)cc1	.	.	i	i	.	.
COc1ccc(N(C(=O)c2ccccc2)S(=O)(=O)c2cccs2)cc1	?	25%	i	i	16µM*	?
CC(=O)Nc1ccc2ccccc2c1	14%	-13%	i	i	-1%	18%
CCOC(=O)/C(C#N)=C1/SC(CC)C(=O)N1c1ccc(Br)cc1 (stereo not given)	14%	-13%	8.2µM*	i	-2%	7%
Cn1c(N)c(N2CCN(c3ccccc3)CC2)c(=O)[nH]c1=O	3%	-18%	i	i	15%	-3%
Cc1oc2c(c1C(=O)NCc1cccnc1)C(=O)c1ccccc1C2=O	2.6µM*	19%	2.6µM*	?	4.1µM*	?
CCOC(=O)c1sc2nc(-c3cccnc3)ccc2c1N	-7%	17%	i	i	-2%	?
O/N=C1\CCc2cc(Cl)ccc21	7%	-2%	i	i	2%	2%
O=C(Nc1cccc(Cl)c1)c1ccc2nc(Cc3ccccc3)oc2c1	.	.	?	15µM*	.	.
CN(C)C(CNS(=O)(=O)c1ccc(Cl)cc1F)c1ccco1 (stereo not given)	0%	-1%	18µM*	i	-4%	3%

Screens from PubChem BioAssay.
